We go through 40 compounds from PubChem BioAssay (Tox21).

A number with no mark means an inactive call. Calls come from the whole dose curve; as a rule, active = well fitted activation curve with a large enough effect in the repeat runs; inconclusive = weak or mixed curves; inactive = flat fitted curve, though single readings scatter.
% is set by controls: 0 for no effect and ±100 for the full control effect.

A short description of the assay: A CellTox Green Cytotoxicity Assay to monitor cytotoxicity in HEK293 cells - 0 hour (AID 1224869). Note: nearly all actives have a fitted effect of over 50% in size. The conditions noted are these: CellTox Green fluorescence; series mostly up to 76.8 µM; cytotoxicity: at the top concentration. The source says: National Center for Advancing Translational Sciences [NCATS]
NIH Chemical Genomics Center [NCGC]
U.S. Environmental Protection Agency [EPA]
National Institutes of Environmental Health Sciences [NIEHS]
National Toxicology Program [NTP]
Cell-based models are critical for drug discovery. Determining the natural cytotoxic effects resulting from test compounds is an essential research activity. A CellTox Green Cytotoxicity Assay to monitor cytotoxicity in real time of continues cell culture during 40 hours of the compound treatment was used to screen Tox21 10K library compounds in Hek293 cells. CellTox Green Cytotoxicity Assay is a nonlytic, homogeneous, biofluorescent method to measure cytotoxicity in cell culture after experimental manipulation. The assay system uses a proprietary asymmetric cyanine dye that is excluded from viable cells but preferentially stains the dead cell's DNA. […] Viable cells produce no appreciable increases in fluorescence. Therefore, the fluorescence signal produced by the binding interaction with dead cell DNA is proportional to cytotoxicity.
The mixture of Hek293 cell suspension and reagents were dispensed at 600cells/6 ul/well in 1536-well tissue culture treated black solid bottom plates using a Multidrop dispenser. After the assay plates were incubated at a 37 C/5% CO2 incubator for 5 hours, 23 nL of compounds dissolved in DMSO, positive and negative controls was transferred to the assay plate by a pintool work station. The plates were incubated at 37 C for 40 hours. The fluorescence intensity were measured at 0h, 8h, 16h, 24h, 32h and 40h time points using ViewLux plate reader during compound treatment.
As to `COc1cccc(N(C)C(=S)Oc2ccc3c(c2)CCCC3)n1`, the “cytotoxicity” value was -1.08% [at 35.3 µM]. For `CCCCC(CC)CN1C(=O)C2C3C=CC(C3)C2C1=O` (stereo not given), the “cytotoxicity” value was 0.413%.

As for `CC(=O)[O][Al][O]C(C)=O`, the “cytotoxicity” value is 0.579%. Take `CCO[Si](CCCCl)(OCC)OCC`: the “cytotoxicity” value is 4.75%. For the compound `C[C@@H](c1ncncc1F)C(O)(Cn1cncn1)c1ccc(F)cc1F` (stereo not given in full), the “cytotoxicity” value is -1.46% [at 35.3 µM]. Regarding `CC(C)(COC(=O)c1ccccc1)COC(=O)c1ccccc1`, the “cytotoxicity” value is -3.64%. Regarding `CCC(C)(C)CC`, the “cytotoxicity” value was -3.18%.

Regarding `CC1CCC(=O)C1=O` (stereo not given), the “cytotoxicity” value is -5.39%. For `CCC(Cl)CCC(Cl)C(Cl)CC(Cl)C(Cl)C(Cl)CCl` (stereo not given) the value was -0.172%; for `COc1ccc(C)cc1[N+](=O)[O-]`, -5.84%; for `COCCCN1CCC(NC(=O)c2cc(Cl)c(N)c3c2OCC3)CC1`, 1.54% [at 35.3 µM]. In the case of `Nc1ncn([C@H]2C[C@H](O)[C@@H](CO)O2)c(=O)n1`, the “cytotoxicity” value is -0.21% [at 35.3 µM]. The figure for `CCCCc1nc2cccnc2n1Cc1ccc(-c2ccccc2-c2nnn[nH]2)cc1` is -6.49%; for `CC(=O)OC[C@H]1O[C@@H](n2ncc(=O)[nH]c2=O)[C@H](OC(C)=O)[C@@H]1OC(C)=O` it is -8.72% [at 35.3 µM]. `ClCCOCCOCCCl`: the “cytotoxicity” value is -5.8%.

As for `O=C1C(O)=C(O)C(=O)C(O)=C1O`, the “cytotoxicity” value is -5.81% [at 35.3 µM].

Consider `c1ccc(-c2ccccn2)nc1`, for which the “cytotoxicity” value is 1.25%. For `Brc1c2ccccc2cc2ccccc12`, the “cytotoxicity” value was 0.946%. The figure for `CC(C)Cc1ccc(C(C)C(=O)OCc2ccccn2)cc1` (stereo not given) is -1.67% [at 35.3 µM]; for `CNCCCCOc1ccccc1Cc1ccccc1` it is -4.86% [at 35.3 µM]; for `O=C(CS)Nc1ccccc1` it is -3.93% [at 35.3 µM].

Turning to `CCC(C)O` (stereo not given), the “cytotoxicity” value is -6.77%.

For `C=C1[C@H]2CC[C@@H]3[C@H]2C(C)(C)CCC[C@]13C`, the “cytotoxicity” value was -2.12%. With `Cc1ccc(N=Nc2c(O)c(C(=O)O)cc3ccccc23)c(S(=O)(=O)O)c1`, the “cytotoxicity” value is -8.97% [at 35.3 µM]. Take `O=C1CCC(=O)O1`: the “cytotoxicity” value is 0.177%. Regarding `CCCCCCCCCCCC(=O)OC[C@@H](O)[C@H]1OC[C@H](OCCO)[C@H]1OCCO`, the “cytotoxicity” value is -9.39%. As for `COC(=O)C1=C(C)NC(COC(N)=O)=C(C(=O)OC(C)C)C1c1cccc(Cl)c1Cl` (stereo not given), the “cytotoxicity” value was 2.53% [at 35.3 µM]. In the case of `Brc1c2ccccc2c(Br)c2ccccc12`, the cytotoxicity is 0.676% [at 6.97 µM]. As to `CCCCCCCCCCCCCCCCOS(=O)(=O)O`, the “cytotoxicity” value was 3.51% [at 35.3 µM].

As to `CCCCC/C=C\C/C=C\CCCCCCCC(=O)NC(C)c1ccccc1` (stereo not given), the “cytotoxicity” value is -10.4% [at 35.3 µM]. In the case of `CCN(CC)CCNc1ccc(CNC=O)c2sc3ccc(OC)cc3c(=O)c12`, the “cytotoxicity” value was -23.9%. `O=C(OCCCCCCOC(=O)c1ccccc1)c1ccccc1`: the “cytotoxicity” value was 2.91%. For `COc1ccc(C(=O)Nc2nc3ccccc3c(NCc3ccccc3)c2C#N)cc1`, the “cytotoxicity” value was 0.602%. The figure for `COS(=O)(=O)C(F)(F)F` is 0.771%. For `O=C(O)c1ccc(S(=O)(=O)O)cc1C(=O)O` the value was -11.5%. As for `CO[C@@H]1[C@H](OC(=O)/C=C/C=C/C=C/C=C/C(=O)O)CC[C@]2(CO2)[C@H]1[C@@]1(C)O[C@@H]1CC=C(C)C`, the “cytotoxicity” value is -6.1%. Regarding `O=C(OCCc1ccccc1)c1ccccc1`, the “cytotoxicity” value was -6%. `Clc1ccc(Cn2c(CN3CCCC3)nc3ccccc32)cc1`: the “cytotoxicity” value is 1.85% [at 35.3 µM]. For the compound `CN(C)CCCN1c2ccccc2Sc2ccccc21`, the “cytotoxicity” value is 3.64% [at 35.3 µM]. As to `NCc1ccccc1Sc1ccccc1CO`, the “cytotoxicity” value is 2.74% [at 35.3 µM].
